Reference: paper PMC5540273 (PLoS ONE, 2017)

Key:
Conditions in all cases: concentration: 1 μM, replicates: in singlicate; n = 1
CAMK1 = system: CAMK1
CAMK2A = system: CAMK2A
CAMK2B = system: CAMK2B
CAMK2D = system: CAMK2D
CAMK2G = system: CAMK2G
CAMK4 = system: CAMK4
CAMKK1 = system: CAMKK1
CAMKK2 = system: CAMKK2
CASK = system: CASK
CDC2L1 = system: T1, CDC2L1
T1 construct: gene CDK11B

CDC2L2 = system: CDC2L2
CDC2L5 = system: T2, CDC2L5
T2 construct: gene CDK13

CDK11 = system: T3, CDK11
T3 construct: gene CDK19

CDK2 = system: CDK2
CDK3 = system: CDK3
CDK4-cyclinD1 = system: CDK4-cyclinD1
CDK4-cyclinD3 = system: CDK4-cyclinD3
CDK4 = system: CDK4
CDK5 = system: CDK5
CDK7 = system: CDK7
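Also: KINOMEscan kinase panel screen.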

For `O=C(Nc1n[nH]c2cc(-c3ccoc3)ccc12)C1CC1` [SB-738481], the “%Inh” value (CAMK1) was 0%, the “%Inh” value (CAMK2A) was 8% and the “%Inh” value (CAMK2B) was 0%. The “%Inh” value (CAMK2D) was 14%, the “%Inh” value (CAMK2G) was 25% and the “%Inh” value (CAMK4) was 0%. The “%Inh” value (CAMKK1) was 2%, the “%Inh” value (CAMKK2) was 18% and the “%Inh” value (CASK) was 0%. For the same compound, the “%Inh” value (CDC2L1) was 0%, the “%Inh” value (CDC2L2) was 0% and the “%Inh” value (CDC2L5) was 29%. For the same compound, the “%Inh” value (CDK11) was 0%, the “%Inh” value (CDK2) was 76% and the “%Inh” value (CDK3) was 51%. For the same compound, the “%Inh” value (CDK4-cyclinD1) was 14%, the “%Inh” value (CDK4-cyclinD3) was 3% and the “%Inh” value (CDK4) was 0%. For the same compound, the “%Inh” value (CDK5) was 17% and the “%Inh” value (CDK7) was 71%.

For `CC(C)(C)c1ccc2nccc(Nc3cccc(O)c3)c2c1` [GW856795], the “%Inh” value (CAMK1) was 0%, the “%Inh” value (CAMK2A) was 0% and the “%Inh” value (CAMK2B) was 0%. For the same compound, the “%Inh” value (CAMK2D) was 0%, the “%Inh” value (CAMK2G) was 0% and the “%Inh” value (CAMK4) was 0%. The “%Inh” value (CAMKK1) was 2%, the “%Inh” value (CAMKK2) was 0% and the “%Inh” value (CASK) was 0%. For the same compound, the “%Inh” value (CDC2L1) was 0%, the “%Inh” value (CDC2L2) was 0% and the “%Inh” value (CDC2L5) was 36%. For the same compound, the “%Inh” value (CDK11) was 17%, the “%Inh” value (CDK2) was 0% and the “%Inh” value (CDK3) was 0%. For the same compound, the “%Inh” value (CDK4-cyclinD1) was 55%, the “%Inh” value (CDK4-cyclinD3) was 0% and the “%Inh” value (CDK4) was 32%. For the same compound, the “%Inh” value (CDK5) was 0% and the “%Inh” value (CDK7) was 1%.

With `COC(=O)Nc1nc2ccc(Oc3ccc(NC(=O)Nc4cc(C(F)(F)F)ccc4F)cc3)cc2n1C.Cl` [GW692089] the “%Inh” value (CAMK1) was 0%, the “%Inh” value (CAMK2A) was 0% and the “%Inh” value (CAMK2B) was 0%. The “%Inh” value (CAMK2D) was 0%, the “%Inh” value (CAMK2G) was 3% and the “%Inh” value (CAMK4) was 0%. The “%Inh” value (CAMKK1) was 4%, the “%Inh” value (CAMKK2) was 0% and the “%Inh” value (CASK) was 1%. The “%Inh” value (CDC2L1) was 0%, the “%Inh” value (CDC2L2) was 10% and the “%Inh” value (CDC2L5) was 0%. The “%Inh” value (CDK11) was 43%, the “%Inh” value (CDK2) was 0% and the “%Inh” value (CDK3) was 0%. For the same compound, the “%Inh” value (CDK4-cyclinD1) was 46%, the “%Inh” value (CDK4-cyclinD3) was 0% and the “%Inh” value (CDK4) was 26%. The “%Inh” value (CDK5) was 0% and the “%Inh” value (CDK7) was 69%.

For `COc1ccc(CNC(=O)NC2CCN(c3ccnc(Nc4ccc(F)cc4)n3)CC2)cc1` [GSK1379788], the “%Inh” value (CAMK1) was 10%, the “%Inh” value (CAMK2A) was 0% and the “%Inh” value (CAMK2B) was 0%. For the same compound, the “%Inh” value (CAMK2D) was 8%, the “%Inh” value (CAMK2G) was 16% and the “%Inh” value (CAMK4) was 0%. For the same compound, the “%Inh” value (CAMKK1) was 2%, the “%Inh” value (CAMKK2) was 16% and the “%Inh” value (CASK) was 0%. The “%Inh” value (CDC2L1) was 0%, the “%Inh” value (CDC2L2) was 10% and the “%Inh” value (CDC2L5) was 0%. The “%Inh” value (CDK11) was 3%, the “%Inh” value (CDK2) was 0% and the “%Inh” value (CDK3) was 3%. For the same compound, the “%Inh” value (CDK4-cyclinD1) was 0%, the “%Inh” value (CDK4-cyclinD3) was 0% and the “%Inh” value (CDK4) was 20%. The “%Inh” value (CDK5) was 0% and the “%Inh” value (CDK7) was 0%.

With `Cn1cc(-c2ccc3c(c2)CCN3C(=O)Cc2cccc(F)c2)c2c(N)ncnc21` [GSK2603358] the “%Inh” value (CAMK1) was 79%, the “%Inh” value (CAMK2A) was 0% and the “%Inh” value (CAMK2B) was 0%. The “%Inh” value (CAMK2D) was 16%, the “%Inh” value (CAMK2G) was 34% and the “%Inh” value (CAMK4) was 0%. For the same compound, the “%Inh” value (CAMKK1) was 26%, the “%Inh” value (CAMKK2) was 29% and the “%Inh” value (CASK) was 17%. The “%Inh” value (CDC2L1) was 0%, the “%Inh” value (CDC2L2) was 21% and the “%Inh” value (CDC2L5) was 0%. The “%Inh” value (CDK11) was 96.7%, the “%Inh” value (CDK2) was 0% and the “%Inh” value (CDK3) was 7%. The “%Inh” value (CDK4-cyclinD1) was 2%, the “%Inh” value (CDK4-cyclinD3) was 0% and the “%Inh” value (CDK4) was 17%. For the same compound, the “%Inh” value (CDK5) was 0% and the “%Inh” value (CDK7) was 0%.

`c1ccc(-c2n[nH]cc2Nc2ccnc3ccccc23)nc1` [GW694077] was tested, and the “%Inh” value (CAMK1) was 20%, the “%Inh” value (CAMK2A) was 21% and the “%Inh” value (CAMK2B) was 17%. For the same compound, the “%Inh” value (CAMK2D) was 19%, the “%Inh” value (CAMK2G) was 23% and the “%Inh” value (CAMK4) was 0%. For the same compound, the “%Inh” value (CAMKK1) was 13%, the “%Inh” value (CAMKK2) was 28% and the “%Inh” value (CASK) was 33%. The “%Inh” value (CDC2L1) was 0%, the “%Inh” value (CDC2L2) was 6% and the “%Inh” value (CDC2L5) was 0%. For the same compound, the “%Inh” value (CDK11) was 6%, the “%Inh” value (CDK2) was 0% and the “%Inh” value (CDK3) was 7%. For the same compound, the “%Inh” value (CDK4-cyclinD1) was 58%, the “%Inh” value (CDK4-cyclinD3) was 46% and the “%Inh” value (CDK4) was 37%. The “%Inh” value (CDK5) was 0% and the “%Inh” value (CDK7) was 47%.

For `Clc1ccc(-c2nn3ncccc3c2-c2ccnc(Nc3ccc4c(c3)OCCO4)n2)cc1` [GW829116], the “%Inh” value (CAMK1) was 0%, the “%Inh” value (CAMK2A) was 0% and the “%Inh” value (CAMK2B) was 0%. The “%Inh” value (CAMK2D) was 0%, the “%Inh” value (CAMK2G) was 0% and the “%Inh” value (CAMK4) was 3%. For the same compound, the “%Inh” value (CAMKK1) was 0%, the “%Inh” value (CAMKK2) was 0% and the “%Inh” value (CASK) was 15%. For the same compound, the “%Inh” value (CDC2L1) was 0%, the “%Inh” value (CDC2L2) was 0% and the “%Inh” value (CDC2L5) was 0%. The “%Inh” value (CDK11) was 0%, the “%Inh” value (CDK2) was 0% and the “%Inh” value (CDK3) was 0%. For the same compound, the “%Inh” value (CDK4-cyclinD1) was 0%, the “%Inh” value (CDK4-cyclinD3) was 0% and the “%Inh” value (CDK4) was 0%. The “%Inh” value (CDK5) was 7% and the “%Inh” value (CDK7) was 0%.

For `NCCCC(NC(=O)c1cc(Br)c(-c2ccnc3[nH]ccc23)s1)c1ccccc1.O=C(O)C(F)(F)F.O=C(O)C(F)(F)F` (stereo not drawn) [GSK1287544], the “%Inh” value (CAMK1) was 13%, the “%Inh” value (CAMK2A) was 0% and the “%Inh” value (CAMK2B) was 0%. For the same compound, the “%Inh” value (CAMK2D) was 0%, the “%Inh” value (CAMK2G) was 10% and the “%Inh” value (CAMK4) was 0%. The “%Inh” value (CAMKK1) was 30%, the “%Inh” value (CAMKK2) was 8% and the “%Inh” value (CASK) was 0%. For the same compound, the “%Inh” value (CDC2L1) was 0%, the “%Inh” value (CDC2L2) was 0% and the “%Inh” value (CDC2L5) was 0%. The “%Inh” value (CDK11) was 45%, the “%Inh” value (CDK2) was 0% and the “%Inh” value (CDK3) was 10%. The “%Inh” value (CDK4-cyclinD1) was 0%, the “%Inh” value (CDK4-cyclinD3) was 2% and the “%Inh” value (CDK4) was 5%. For the same compound, the “%Inh” value (CDK5) was 6% and the “%Inh” value (CDK7) was 4%.

`COc1ccc(-c2coc3ccc(-c4nnc(SCc5ccc(OC)c(C(F)(F)F)c5)o4)cc23)cc1` was tested, and the “%Inh” value (CAMK1) was 0%, the “%Inh” value (CAMK2A) was 0% and the “%Inh” value (CAMK2B) was 1%. The “%Inh” value (CAMK2D) was 7%, the “%Inh” value (CAMK2G) was 0% and the “%Inh” value (CAMK4) was 12%. For the same compound, the “%Inh” value (CAMKK1) was 1%, the “%Inh” value (CAMKK2) was 2% and the “%Inh” value (CASK) was 1%. For the same compound, the “%Inh” value (CDC2L1) was 0%, the “%Inh” value (CDC2L2) was 17% and the “%Inh” value (CDC2L5) was 0%. The “%Inh” value (CDK11) was 57%, the “%Inh” value (CDK2) was 1% and the “%Inh” value (CDK3) was 0%. The “%Inh” value (CDK4-cyclinD1) was 2%, the “%Inh” value (CDK4-cyclinD3) was 0% and the “%Inh” value (CDK4) was 0%. The “%Inh” value (CDK5) was 14% and the “%Inh” value (CDK7) was 0%.
